Composite z-score data for 31 molecules are collected here from PubChem BioAssay.

Molecules are shown by their SMILES.

The nature of this test: probe aNOTCH2 binding on compound microarray – biochemical, small-molecule microarray, 635/667 nm fluorescence, primary screen (AID 1121).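 Further: score merges feature fluorescence read at 667 nm with its signal to noise.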 To be noted: higher = more signal.
`CSCC[C@@H]1NC(=O)CC=C[C@@H](C)COC(=O)[C@H](C)COC1=O` yielded a composite z-score of 0.059. With `CC1(C)O[C@H]2O[C@H]([C@H](O)CON=C3[C@H]4CCn5c(=O)n(-c6ccccc6)c(=O)n5[C@H]4[C@H](O)[C@@H]4O[C@H]34)[C@H](O)[C@H]2O1` the figure was -0.105. With `COc1cccc([C@H]2Oc3ccc(OC)cc3C(=NO[C@@H](C)c3cc(-c4c(C)cc(C)cc4C)no3)[C@@H]2O)c1` the figure was -0.155; with `CC(=O)OC[C@H]1O[C@H](C#CCCc2ccccc2)C=C[C@@H]1OC(C)=O`, -0.0727; with `CC(C)=CCCC(C)=CCON=C1C[C@@H](O)[C@@H](O)[C@@H]2[C@@H]3C(=O)N(C4CCCCC4)C(=O)[C@@H]3CC[C@H]12`, -0.164. With `COC(=O)[C@H](C)NC(=O)CCC1CC(OC(=O)NCc2ccc3c(c2)OCO3)CC2(CCCC(COC(=O)NCCc3ccc(Cl)cc3)O2)O1` (stereo partly specified) the figure was -0.0974; with `COC(=O)[C@H](C)NC(=O)CCC1CC(OC(=O)NCCc2ccc(F)cc2)CC2(CCCC(COC(=O)NCC3CCCCC3)O2)O1` (stereo partly specified), -0.106. For `CCN1C(=O)[C@H]2[C@H]3[C@H](O)[C@H](O)CC(=NO[C@H](C)c4cn([C@H](CO)Cc5ccccc5)nn4)[C@@H]3CC[C@H]2C1=O`, the composite z-score is -0.135. With `CCN1C(C)=C(C(=O)OC)[C@@H](c2ccccc2)N2C(=O)[C@](O)(C(=O)OC)CC(C(C)=O)=C12` the figure was -0.207; with `C=CC[C@@H]1C=C[C@H](ON=C(C)CCN2CCCCc3nc(C)c(C)cc32)[C@@H](CO)O1`, -0.14.

Molecule `CC(C)=NOC(C)CN1CCCCc2nc(C)c(C)cc21` (stereo unspecified) returned a composite z-score of -0.0859. With `CCOC(=O)[C@H](Cc1ccccc1)NC(=O)CCC1CC(OC(=O)NCCc2ccc(F)cc2)CC2(CCCC(COC(=O)NCCOc3ccccc3)O2)O1` (stereo partly specified) the figure was -0.0189; with `Cc1ccc(S(=O)(=O)N[C@@H]2COC(=O)CC=C[C@@H](C)[C@H](NS(=O)(=O)c3ccc(C)cc3)COC(=O)[C@H](C)NC(=O)CC=C[C@H]2C)cc1`, -0.0808. `CCOC(=O)CCN1C(=O)[C@H]2[C@H]3[C@H](O)[C@H](O)CC(=NOCC(C)C)[C@@H]3CC[C@H]2C1=O` showed a composite z-score of -0.186. With `CC(=O)OC[C@H]1O[C@H](CCON=C(C)CCN2CCCc3nc(C)c(C)cc32)C=C[C@@H]1OC(C)=O` the figure was -0.0482; with `Cc1cc2c(nc1C)CCCCN2CC(O)CN1CCCc2nc(-c3ccc(Br)cc3)ccc21` (stereo unspecified), 0.0067; with `CC(C)(C)N1C(=O)[C@H]2[C@@H]3C(=CC[C@H]2C1=O)C(=O)[C@H]1O[C@H]1[C@H]3O`, -0.154. With `CC(CCN1CCCc2nc(C)c(C)cc21)=NOC[C@@H](C)[C@H](OCc1ccccc1)C(C)C` the figure was -0.0878; with `CON=C(C)CCC(=O)OC[C@H]1O[C@H](C#Cc2ccccc2)C=C[C@@H]1Oc1ccc(C)cc1`, -0.0751; with `C[C@@H]1CC[C@@H](C(=O)O)N[C@H]1c1cccc(N2CCOCC2)c1`, -0.126. With `O=C1C2=CC[C@H]3C(=O)N(C4CCCCC4)C(=O)[C@H]3[C@H]2[C@H](O)[C@@H]2O[C@H]12` the figure was -0.149; with `CCOC(=O)[C@H](Cc1ccccc1)NC(=O)CCC1CC(OC(=O)NCCc2ccc(F)cc2)CC2(CCCC(COC(=O)NCc3cccc(C(F)(F)F)c3)O2)O1` (stereo partly specified), -0.192. As to `O=C1[C@H]2[C@H]3[C@H](O)[C@H](O)CC(=NO[C@@H]4O[C@H](CO)[C@@H](O)[C@H](O)[C@H]4O)[C@H]3CC[C@H]2C(=O)N1C[C@@H]1CCCO1`, the composite z-score is -0.0101.

For `CC(CCC(=O)OC[C@H]1O[C@H](C#Cc2ccccc2)C=C[C@@H]1Oc1ccc(C)cc1)=NOC[C@@H](C)[C@H](OCc1ccccc1)C(C)C`, the composite z-score was -0.226.

Regarding `C[C@@H]1CC[C@H]2C(=O)OC(Cc3ccccc3)CN2[C@H]1c1ccc(Br)cc1` (stereo partly specified), the composite z-score is -0.198. With `COC(=O)CC=C[C@@H](C)[C@@H](C=NOC[C@@H](O)COCc1ccco1)OC`, the composite z-score was -0.14. With `CCc1cc2c(nc1CC)CCN(CCC(C)=NOC[C@@H](C)[C@H](OCc1ccccc1)C(C)C)C2` the figure was -0.135; with `O=C1C2=CC[C@H]3C(=O)N(C[C@@H]4CCCO4)C(=O)[C@H]3[C@H]2[C@H](O)[C@@H]2O[C@H]12`, -0.0928. The molecule `CCOC(=O)CCN1C(=O)[C@H]2[C@H]3[C@H](O)[C@H](O)CC(=NNC(=O)OCC)[C@H]3CC[C@H]2C1=O` came in with a composite z-score of -0.145. `COc1ccc2c(c1)O[C@@H](c1cccc(C(F)(F)F)c1)[C@H](O)C2=O` had a composite z-score of -0.0761. With `COC(=O)CC=C[C@@H](C)[C@@H](C=NOC(C)CN1CCCCc2nc(C)c(C)cc21)NS(=O)(=O)c1ccc(C)cc1` (stereo partly specified) the figure was -0.19.
